For experiment [1], the target named is Aldehyde dehydrogenase, mitochondrial (Homo sapiens) (UniProt P05091). As to the kind of experiment: qHTS for Inhibitors of the Aldehyde Dehydrogenase Family (ALDH2) Primary screen (AID 2061308).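 Also: plate controls were vehicle for no effect and reference inhibitor for full effect; nearly all actives have a fitted effect of over 55% in size.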
Experiment [2] addresses Retinaldehyde dehydrogenase 3 (Homo sapiens) (UniProt P47895). As to the kind of experiment: qHTS for Inhibitors of the Aldehyde Dehydrogenase Family (ALDH1A3) Confirmatory screens (AID 2061311). Also: nearly all actives have a fitted effect of over 60% in size. Also: potency is read from the fitted curve at half-maximal effect. As to activity change, negative = inhibition: % is scaled to controls: 0 for no effect and ±100 for the full control effect.
The target of experiment [3] is Retinal dehydrogenase 2 (Homo sapiens) (UniProt O94788). Briefly: qHTS for Inhibitors of the Aldehyde Dehydrogenase Family (ALDH1A2) Confirmation screens (AID 2061314). Also: nearly all actives have a fitted effect of over 65% in size. Also: potency is read from the fitted curve at half-maximal effect. On the technique in general: qHTS replaces the single test concentration by a dilution series.
In experiment [4] the target is Retinaldehyde dehydrogenase 3 (Homo sapiens) (UniProt P47895). Briefly: qHTS for Inhibitors of the Aldehyde Dehydrogenase Family (ALDH1A3) Primary screen (AID 2061315). Also: potency is read from the fitted curve at half-maximal effect.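 As to activity change, negative = inhibition: plate controls were DMSO vehicle for no effect and reference inhibitor for full effect.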
Experiment [5] addresses Aldehyde dehydrogenase 1A1 (Homo sapiens) (UniProt P00352). As to the kind of experiment: qHTS for Inhibitors of the Aldehyde Dehydrogenase Family (ALDH1A1) Confirmatory screens (AID 2061316). Also: nearly all actives have a fitted effect of over 65% in size. Also: potency is read from the fitted curve at half-maximal effect. As to activity change, negative = inhibition: % is scaled to controls: 0 for no effect and ±100 for the full control effect.
Experiment [6] addresses Retinaldehyde dehydrogenase 3 (Homo sapiens) (UniProt P47895). As to the kind of experiment: qHTS for Inhibitors of the Aldehyde Dehydrogenase Family (ALDH1A3) Validation screen (AID 2061312). Also: nearly all actives have a fitted effect of over 45% in size. Also: potency is read from the fitted curve at half-maximal effect. As to activity change, negative = inhibition: % is scaled to controls: 0 for no effect and ±100 for the full control effect.

Results filed as inconclusive are left out. A number with no mark means an inactive call. The source made the active and inactive calls. Calls follow the shape of the dose curve; as a rule, active = well fitted curve in the direction sought with a large enough effect; inconclusive = small, poorly fitted or top-dose-only effect, or another doubt; inactive = no such curve, though single readings can be large; an effect the other way counts as inactive or inconclusive.

For the compound `N[C@@H]1CCN(c2cnc3c(O)ccc(C(=O)O)c3c2)C1`, the Potency result in experiment [1], in experiment [4] and in experiment [5] was “inactive” each time. The Potency is 12.7 µM (active) in experiment [2] and 25.2 µM (active) in experiment [3].
For the compound `COc1ccc(-c2ccc(=O)n(CC(=O)NCCc3ccccc3)n2)cc1`, the Potency entry in experiment [1], in experiment [4] and in experiment [5] was “inactive” each time. Besides, the Potency in experiment [2] was 1.58 µM (active); in experiment [3] it was 15.8 µM (active).
In the case of `Oc1ccc(CNc2cc(Cl)ccn2)c2cccnc12`, the Potency entry in experiment [1] is “inactive”. The Potency in experiment [2] was 3.57 µM (active); in experiment [3], 12.7 µM (active); in experiment [5] it was 8.96 µM (active).
As to `Cc1ccnc(NC(=S)N[C@@H]2CCN(c3cccc(C(F)(F)F)c3)C2)c1`, the Potency result in experiment [1], in experiment [2] and in experiment [4] was “inactive” throughout.
In the case of `COc1ccc(Nc2cc(O)c3ncccc3c2)cc1`, the Potency result in experiment [1], in experiment [3] and in experiment [5] was “inactive” in each case. In experiment [2], the Potency was 0.0357 µM (active).
In the case of `CC(C)(C)OC(=O)N[C@@H](Cc1ccc(O[S+](=O)([O-])c2cccnc2)cc1)C(=O)N1CCN(c2ccccc2)CC1`, the Potency entry in experiment [1] and in experiment [4] was “inactive” each time. Also, the Potency in experiment [2] was 28.3 µM (active); in experiment [3], 15.9 µM (active).
Regarding `COc1ccc(C2NC(=O)c3ccccc3N2)cc1COc1ccc(NC(C)=O)cc1` (configuration not stated), the Potency entry in experiment [1], in experiment [2] and in experiment [4] was “inactive” each time.
As to `CCC(=O)NC(c1ccco1)c1cc(Br)c2cccnc2c1O` (configuration not stated), the Potency entry in experiment [1] and in experiment [4] was “inactive” each time. The Potency in experiment [2] is 12.7 µM (active); in experiment [3], 11.3 µM (active).
With `O=C(O)c1ccc(O)c2ncc(NC3CCNC3)cc12` (configuration not stated), the Potency result in experiment [1], in experiment [2], in experiment [4] and in experiment [5] was “inactive” in each case. Also, the Potency in experiment [3] is 3.57 µM (active).
As to `O=C1Nc2ccccc2/C1=C\c1ccc([N+](=O)[O-])cc1`, the Potency entry in experiment [1] and in experiment [4] was “inactive” throughout. The Potency was 17.8 µM (active) in experiment [2] and 2.83 µM (active) in experiment [3].
On to `COc1cc(O)ccc1OCCNCC(O)COc1cccc2[nH]c3ccccc3c12` (configuration not stated), for which the Potency entry in experiment [1] is “inactive”. Further, the Potency in experiment [2] was 12.7 µM (active); in experiment [4], 3.16 µM (active).
Regarding `Nc1cccc(CNc2ccc(S(=O)(=O)Nc3nccs3)cc2)c1O`, the figures for the activity change, negative = inhibition in experiment [1] and in experiment [4] were 2.56% [at 11.2 µM] and -14.8% [at 11.2 µM], respectively. For the same compound, the Potency in experiment [2] was 10.1 µM (active); in experiment [5], 11.3 µM (active). For the same compound, the Potency entry in experiment [3] was “inactive”.
Regarding `c1c[nH]c(C2CCN(c3ncc(-c4ccc5c(c4)OCCCO5)s3)CC2)n1`, the Potency entry in experiment [1] and in experiment [4] was “inactive” each time. The values for the Potency in experiment [2], in experiment [3] and in experiment [5] were 5.04 µM (active), 4 µM (active) and 1.79 µM (active), respectively.
As to `COc1ccc(C(=O)N(Cc2ccccc2)Cc2ccco2)c(O)c1`, the Potency entry in experiment [1] and in experiment [4] was “inactive” throughout. Besides, the values for the Potency in experiment [2] and in experiment [3] were 14.2 µM (active) and 25.2 µM (active), respectively.
With `CC(=O)Nc1sc2c(c1-c1ccc(N3CCN(C(C)=O)CC3)nc1)CCNC2`, the Potency result in experiment [1] and in experiment [4] was “inactive” each time. Besides, the Potency in experiment [2] was 12.7 µM (active); in experiment [3], 7.98 µM (active).
For `O=C1CCCC2=C1C1(CCC1)N=C(Nc1nc3ccccc3o1)N2`, the Potency entry in experiment [1], in experiment [4] and in experiment [5] was “inactive” throughout. Also, the Potency in experiment [2] was 12.7 µM (active); in experiment [3] it was 7.98 µM (active).
Turning to `C=CCNc1nnc(-c2cccc3ccccc23)o1`, in experiment [1], the Potency entry was “inactive”. The Potency in experiment [2] is 10.1 µM (active); in experiment [3], 8.96 µM (active); in experiment [5], 7.98 µM (active).
With `COc1ccc(CNc2ccc(S(=O)(=O)Nc3nccs3)cc2)cc1O`, the Potency result in experiment [1] and in experiment [4] was “inactive” each time. For the same compound, the Potency in experiment [2] was 5.65 µM (active); in experiment [3], 6.34 µM (active); in experiment [5] it was 7.12 µM (active).
For the compound `CN1CCN(c2ccc(NC(=O)c3cccs3)cn2)CC1`, the Potency result in experiment [1] and in experiment [4] was “inactive” throughout. For the same compound, the Potency was 22.5 µM (active) in experiment [2] and 12.7 µM (active) in experiment [3].
In the case of `Cc1noc(C)c1S(=O)(=O)Nc1cnccc1C(=O)Nc1nc(-c2ccccc2)cs1`, the Potency entry in experiment [1], in experiment [2] and in experiment [4] was “inactive” throughout.
As for `NC(=O)C1CCN(c2nc(-c3ccccc3-c3ccccc3)cs2)CC1`, the Potency result in experiment [1] was “inactive”. The Potency in experiment [2] is 2.83 µM (active); in experiment [5] it was 3.18 µM (active).
Turning to `COc1ccc(NC(=O)Nc2ccc(-c3nc4ccccc4[nH]3)cc2)cc1OC`, the Potency entry in experiment [1], in experiment [2] and in experiment [4] was “inactive” each time.
For `NC(=O)c1nc(Nc2ccccc2)sc1NC(=O)C1CCCCC1`, the Potency result in experiment [1], in experiment [6] and in experiment [4] was “inactive” in each case.
As to `CC(=O)c1c(OCCN2CCCCC2)c(OCCC(C)c2ccc(F)cc2)c2oc(C)nc2c1C` (configuration not stated), the Potency entry in experiment [1], in experiment [6] and in experiment [4] was “inactive” in each case.
Regarding `N#Cc1ccc2[nH]c(O)c(-c3ccc(CN4CCOCC4)cn3)c2c1`, the Potency entry in experiment [1] was “inactive”. In experiment [6], the Potency is 10 µM (active).
With `CNC1CN(c2ccc3c(=O)c(C(=O)O)cn(-c4nccs4)c3n2)CC1OC` (configuration not stated), the values for the activity change, negative = inhibition in experiment [1], in experiment [6] and in experiment [4] were 2.97% [at 11.2 µM], -0.123% [at 20.1 µM] and -3.75% [at 11.2 µM], respectively.
In the case of `CC(=O)NC(c1cccs1)c1cc(Br)c2cccnc2c1O` (configuration not stated), the Potency result in experiment [1] and in experiment [4] was “inactive” throughout. Moreover, the Potency in experiment [2] was 10.1 µM (active).
With `Cc1cn(C2C=CC(CO)O2)c(=O)[nH]c1=O` (configuration not stated), the Potency entry in experiment [1], in experiment [6] and in experiment [4] was “inactive” throughout.
Consider `Cc1cc(C)nc(NC(=S)N2CCN(c3ccc4nonc4c3)CC2)c1`, for which the Potency result in experiment [1] and in experiment [4] was “inactive” in each case. Moreover, the results for the Potency in experiment [2] and in experiment [5] were 15.9 µM (active) and 11.3 µM (active), respectively.
For `O=C(CCCCCCC(=O)Nc1ccc(C2OC(CSc3nc(-c4ccccc4)c(-c4ccccc4)o3)CC(c3ccc(CO)cc3)O2)cc1)NO` (configuration not stated), in experiment [1], the Potency result was “inactive”. In experiment [6], the Potency is 10 µM (active).

The values are drawn from PubChem BioAssay (NCATS).
